Screening results from PubChem BioAssay.
CSC inhib – cancer stem cell inhibition; cancer stem cell-like cells viability, luminescence; inhibition, % at 7.5 µM; 1.1% of 300,000 active; AID 2717; in the data active = inhibition above about 75%; tested in HMLE shEcad cells
Mdm2 MdmX PPI – human Mdm2/MdmX binding inhibition. O15151+Q00987. SaOS-2 split-luciferase Mdm2/MdmX complementation, luminescence. inhibition, % at 8 µM. 3% of 330,000 active. AID 485346;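 active = inhibition of at least 50% at 8 µM in the primary screen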
Beta apoptosis – blocks beta cell apoptosis. INS-1E cytokine-induced death, ATP luminescence, 48 h; percent of positive-control rescue, neutral wells zero. protection from apoptosis, % (concentration not given with the values). 0.8% of 300,000 active. AID 435005;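 active = Every replicate reaches about 75%, or at least half do and their mean reaches it too, limit read from the data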;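 note: 0% = cytokine-treated negative control wells and 100% = positive control rescue; higher means more ATP so stronger rescue from cytokine killing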
Shn3 3UTR inh – inhibitors of Schnurri-3 3'UTR reporter in osteoblasts; Clone20 osteoblast Shn3 3'UTR firefly luciferase, 24 h; inhibition, % at 12.5 µM; 0.52% of 360,000 active;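 active = mean inhibition of at least 75% with every replicate also reaching 75%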;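 note: 0% = median of neutral control wells and 100% = pilot-screen positive control compound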
PAX8 inh HTS – inhibitors of PAX8 transcriptional activity in RMG-I cells. RMG-I TPO-luciferase reporter, SteadyGlo, 24 h. inhibition, % at 12.6 µM. 1.2% of 360,000 active;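 active = mean replicate inhibition at least 60% with every replicate also reaching 60%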;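 note: luciferase light reporting Pax8 driven TPO promoter activity; plate controls were median of neutral control wells for no effect and mitoxantrone controls for full effect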
Gli-Sufu antag – antagonists of Gli-Sufu signaling. Sufu-KO-LIGHT fibroblasts, Gli luciferase reporter luminescence. inhibition, % at 5 µM. 0.74% of 340,000 active;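 active = inhibition above about 55%, limit read from the data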;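 note: 0% = DMSO-treated cells and 100% = wells with medium but no cells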
Starred values were filed as active, the others as inactive. Shown are actives, neighbours in structure and some others; about 4% of the full set was active somewhere.

CCN1CCN(C(=S)Nc2sc(C)c(-c3ccccc3)c2C(=O)OC)CC1 was read as CSC inhib 90*, Mdm2 MdmX PPI 28, Beta apoptosis 3, Shn3 3UTR inh 0, PAX8 inh HTS 1 and Gli-Sufu antag 13.
`C=CC[C@H](CC(=O)N(CCO)Cc1ccccc1)C(=O)N[C@H](COC(=O)[C@H](CC=C)CC(=O)OC(C)(C)C)Cc1ccccc1` gave CSC inhib 10, Mdm2 MdmX PPI 12, Beta apoptosis -4, Shn3 3UTR inh -2, PAX8 inh HTS 40 and Gli-Sufu antag -4.
`CC(C)(C)OC(=O)NCCCCCNC(=O)c1[nH]cnc1C(=O)N[C@@H](CCCCNC(=O)OC(C)(C)C)C(=O)OC(C)(C)C` gave CSC inhib 12, Mdm2 MdmX PPI 13, Beta apoptosis 17, Shn3 3UTR inh 14 and Gli-Sufu antag 16.
Screening O=C(C[C@H]1CC[C@@H](NC(=O)C2CCOCC2)[C@H](CO)O1)Nc1nccs1 returned PAX8 inh HTS -4.
Screening CCOCC(=O)NC1CCc2cc(OC(=O)COCC)c(OC)c(OC)c2-c2ccc(SC)c(=O)cc21 (stereo not drawn) returned Shn3 3UTR inh 9, PAX8 inh HTS 91* and Gli-Sufu antag 46.
C/C=C/c1ccc([C@@H]2[C@H](C#N)N(c3nc(CC)cs3)[C@H]2CO)cc1 was read as PAX8 inh HTS -2.
CCOC(=O)c1c(C)[nH]c(C2=NNC(=Nc3ccccc3)SC2)c1C was read as Shn3 3UTR inh -20, PAX8 inh HTS -7 and Gli-Sufu antag -11.
`C[C@H](CO)N1C[C@H](C)[C@H](CN(C)S(=O)(=O)c2ccccc2)OCCCC[C@H](C)Oc2ccc(NS(=O)(=O)c3ccc(F)cc3)cc2C1=O` gave PAX8 inh HTS 63*.
For COc1ccc(-c2nc3ccccc3c(=O)[nH]2)cc1 the results were CSC inhib -9, Mdm2 MdmX PPI -75, Shn3 3UTR inh -29, PAX8 inh HTS -39 and Gli-Sufu antag -105.
For C/C(=N\NC(=O)c1nnn(-c2nonc2N)c1CN(C)c1ccccc1)c1ccccn1 the results were CSC inhib 105*, Beta apoptosis 86*, Shn3 3UTR inh 92* and Gli-Sufu antag 78*.
CCc1nnc(NC(=O)CSc2nnc(-c3ccccc3O)o2)s1 was read as CSC inhib 16, Mdm2 MdmX PPI 38, Beta apoptosis 7, Shn3 3UTR inh -29, PAX8 inh HTS -95 and Gli-Sufu antag -6.
Screening C[C@H](CO)N1C[C@H](C)[C@H](CN(C)C(=O)c2ccncc2)OCCCC[C@H](C)Oc2ccc(NC(=O)C3CCCCC3)cc2C1=O returned PAX8 inh HTS -6.
`CC(C)c1ccc(NC(=O)C[C@H]2CC[C@H]3[C@@H](COc4ccc(NC(=O)Nc5ccc(F)c(F)c5)cc4C(=O)N3C)O2)cc1` gave PAX8 inh HTS 75*.
`C#CCn1cc(/C=N/NC(=O)COc2cccc3cccnc23)c2ccccc21` gave CSC inhib 4, Mdm2 MdmX PPI 7, Beta apoptosis -2, Shn3 3UTR inh -14, PAX8 inh HTS -4 and Gli-Sufu antag -6.
`COc1ccc(/C=C/C(=O)OCC(=O)Nc2ccc(C)cc2)cc1S(=O)(=O)N1CCOCC1` gave CSC inhib 2, Mdm2 MdmX PPI 20, Beta apoptosis -5, Shn3 3UTR inh 2, PAX8 inh HTS 76* and Gli-Sufu antag 1.
Screening CC(C)C[C@@H](CN1CCCC1CN1C(=S)NC[C@@H]1Cc1ccc(O)cc1)N1C[C@H](Cc2ccc(O)cc2)N(CC2CCCCCC2)C1=S (stereo partly drawn) returned Shn3 3UTR inh 83, PAX8 inh HTS 82* and Gli-Sufu antag 28.
`C[C@@H]1CN([C@H](C)CO)C(=O)c2cc(NC(=O)Nc3ccc(F)cc3)ccc2O[C@@H]1CN(C)C(=O)Nc1cccc2ccccc12` gave PAX8 inh HTS 70*.
Screening C(=N\N1CCN(Cc2ccccc2)CC1)/c1ccc(-c2ccccc2)cc1 returned CSC inhib 13, Mdm2 MdmX PPI 40, Beta apoptosis 9, Shn3 3UTR inh 89*, PAX8 inh HTS -25 and Gli-Sufu antag -14.
For CSc1ncc(Cl)c(C(=O)Nc2nnc(SC)s2)n1 the results were Mdm2 MdmX PPI 12, Beta apoptosis 2, Shn3 3UTR inh 5 and Gli-Sufu antag -2.
`c1ccc(NNC2=NCCCCC2)cc1` gave CSC inhib 84*, Mdm2 MdmX PPI 9, Beta apoptosis 2, Shn3 3UTR inh 1, PAX8 inh HTS -1 and Gli-Sufu antag -1.
Screening C[C@@H]1CN([C@@H](C)CO)C(=O)c2cc(NC(=O)CCC(F)(F)F)ccc2O[C@@H](C)CCCCO[C@H]1CN(C)CC1CCCCC1 returned PAX8 inh HTS 7.
O=C(C[C@@H]1CC[C@H]2[C@@H](COC[C@H](O)CN2C(=O)Cc2ccccc2)O1)NC1Cc2ccccc2C1 was read as PAX8 inh HTS 4.
Screening C[C@@H]1CCCCO[C@@H](CN(C)S(=O)(=O)c2ccccc2)[C@H](C)CN([C@H](C)CO)C(=O)c2cc(NC(=O)Nc3ccc(C(F)(F)F)cc3)ccc2O1 returned PAX8 inh HTS 89*.
`C[C@H]1C=C(C(=O)Nc2ccccc2)O[C@@H](OCCCCO)C1` gave PAX8 inh HTS 14.
Screening Cn1c(=O)[nH]c(=O)c2c1nc(Br)n2Cc1cccc(Br)c1 returned CSC inhib 30, Mdm2 MdmX PPI 18, Beta apoptosis 34, Shn3 3UTR inh -2, PAX8 inh HTS 73* and Gli-Sufu antag 0.
`COc1ccc2c3c([nH]c2c1)[C@H](CO)N(C(=O)C1CC1)CC31CCN(Cc2cccc(F)c2)CC1` gave PAX8 inh HTS 69*.
`COc1cc2nc(SCc3ccc(F)cc3)n(Cc3cccs3)c(=N)c2cc1OC` gave CSC inhib 0, Mdm2 MdmX PPI 42, Beta apoptosis 18, Shn3 3UTR inh 6 and Gli-Sufu antag 11.
CCOC(=O)c1c(-c2ccccc2)csc1NC(=O)c1nn(CC)cc1Br was read as CSC inhib 80*, Mdm2 MdmX PPI 29, Beta apoptosis 16, Shn3 3UTR inh 23 and Gli-Sufu antag 4.
`C[C@H]1CCCCO[C@@H](CN(C)S(=O)(=O)c2ccc(Cl)cc2)[C@@H](C)CN([C@@H](C)CO)C(=O)c2cc(NS(=O)(=O)c3ccc(F)cc3)ccc2O1` gave PAX8 inh HTS 63*.
